# Test results as given in PubChem BioAssay.
# Several values for one entry are separate records, joined by “and”; a condition that tells them apart may be missing. Equal values may be shown once. Activity calls are given as the source filed them.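 The calls were made as follows, unless noted: active = compounds killing one labelled cell type while sparing the other, by normalised counts and ratio limits, not self-fluorescent; inactive = the rest.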
# Columns and labels:
# [1] = P. berghei load reduction in hepatocytes – cell-based, HepG2, luciferase luminescence, HepG2 viability, primary screen (AID 624349; in the data active = parasite load remaining mostly below about 12%, no sharp cut-off; inactive = mostly above about 10%;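 also: 100% = mean of DMSO negative control wells on the same plate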); conditions: P. berghei liver stage in HepG2, luciferase luminescence, concentration not given here; parasite load remaining: stronger effect = lower value; viability: measured here: HepG2 viability without parasites
# [2] = EMT-state selective cytotoxicity in co-culture – imaging, PC-3E GFP, TEM4-18 mCherry, primary screen (AID 1345086); conditions: PC-3E GFP / TEM4-18 mCherry co-culture, imaging cell counts, at 1 µM; for red/green cell ratio (normalised): actives lie on both sides;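 as to all read-outs here: cells exposed to compound for 72 h before imaging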;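 as to red/green cell ratio (normalised): normalised mesenchymal count divided by normalised epithelial count so high means epithelial killing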
# [3] = test system: Aerobactin synthetase IucA (Klebsiella pneumoniae hvKP1); experiment: IucA enzyme inhibition, primary screen, biochemical, Spectrum library (AID 1346200; call rule not given here;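 also: 100% = wells without compound and 0% = wells lacking enzyme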); conditions: malachite green pyrophosphate, A620, at 8 µM, stronger effect = lower value
# [4] = viability loss with induced miR-34 in A549 – imaging, A549 dox-inducible miR-34, nuclei and caspase counts, primary screen (AID 1347080;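 active = compounds whose cell count with miR-34 switched on is under 0.7 times the count with it off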); conditions: A549 miR-34 inducible, Hoechst nuclei count, 48 h
# [5] = galactose survival enhancers in mitochondrial complex I cybrids – cell-based, galactose medium, ATP luminescence, primary screen (AID 1645843;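 active = z-score of at least 1.8 in each of two replicates, scored against plate mean and spread of sample wells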;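 also: positive z means more ATP and so rescue of galactose-driven cybrid death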); conditions: complex I mutant cybrid cells, 72 h, stronger effect = higher value
# [6] = measured here: epithelial PC-3E GFP cell survival
# [7] = measured here: mesenchymal TEM4-18 mCherry cell survival
# [8] = measured here: relative caspase fold change +Dox/-Dox
# [9] = measured here: total cells with miR-34 induction, stronger effect = lower value
# [10] = measured here: total cells without miR-34 induction
# [11] = counts scaled to control wells, 1 = unselective
SMILES,parasite load remaining [1],viability [1],red/green cell ratio (normalised) [2],"normalised cell number [2, 6]","normalised cell number [2, 7]",activity remaining [3],fold change ([4]; stronger effect = lower value),"fold change [4, 8]","cell count [4, 9]","cell count [4, 10]","red/green cell ratio (normalised) [2, 11]",z-score [5]
CC(CO)NC(=O)C1C=C2c3cccc4[nH]cc(c34)C[C@H]2N(C)C1 (some centres not stated),81.6% (inactive) and 59.7% (inactive),72.8% and 111%,1.15 (inactive),0.77,0.88,98.2% (inactive),0.895 (inactive),3.49,11100,12400,–,–
NC1C[C@H]1c1ccccc1 (some centres not stated),139% (inactive) and 41.7% (inactive),72.4% and 86.6%,1.23 (inactive),0.99,1.22,123% (inactive),0.916 (inactive),1.81,11800,12900,–,–
Nc1ncn[nH]1,–,–,1.3 (inactive),0.82,1.07,92.7% (inactive),–,–,–,–,–,–
C[N+]1(C)CCc2cc3c(cc2[C@H]1C1OC(=O)c2c1ccc1c2OCO1)OCO3 (some centres not stated),–,–,–,1.35,1.18,129% (inactive),–,–,–,–,0.88 (inactive),–
CC(=O)O[C@H]1C[C@@H](OC(C)=O)C(C)(C)C2C[C@@H](OC(C)=O)[C@]3(C)C(CC[C@@]4(C)[C@H](c5ccoc5)C(=O)[C@H]5O[C@]543)[C@]21C (some centres not stated),–,–,1.03 (inactive),1.08,1.12,109% (inactive),–,–,–,–,–,–
CN1C2C[C@H](OC(=O)[C@H](CO)c3ccccc3)C[C@H]1[C@@H](O)C2,–,–,0.94 (inactive),1.1,1.03,109% (inactive),0.908 (inactive),0.859,8730,9620,–,–
C[C@H]1C[C@@H](O)[C@]2(O)[C@@]13CC(=O)OC[C@@]2(C)[C@](C)(O)C(=O)C3,–,–,1.18 (inactive),0.96,1.13,127% (inactive),–,–,–,–,–,–
C[C@@H]1O[C@@H](O[C@H]2C[C@@H](O)[C@]3(CO)C4C(CC[C@]3(O)C2)[C@@]2(O)CC[C@H](C3=CC(=O)OC3)[C@@]2(C)C[C@H]4O)[C@H](O)[C@H](O)[C@H]1O (some centres not stated),242% (inactive) and -0.205% (inactive),38.6% and 15.3%,0.13 (inactive),0.14,0.02,122% (inactive),0.536 (active),2.2,195,364,–,–
C=C[C@H]1CN2CC[C@H]1C[C@@H]2[C@H](O)c1ccnc2ccccc12,84.2% (inactive) and 28.1% (inactive),73.3% and 88.8%,1.26 (inactive),0.87,1.1,125% (inactive),0.93 (inactive),2.81,12200,13100,–,–
C=CCc1ccc(OC)cc1,–,–,1.02 (inactive),0.96,0.99,107% (inactive),–,–,–,–,–,–
CCC(=O)O[C@H]1CCC2C3CCC4=CC(=O)CC[C@]4(C)C3CC[C@@]21C (some centres not stated),54.4% (inactive),99.7%,1.2 (inactive),1.23,1.48,108% (inactive),0.927 (inactive),4.54,10500,11300,–,–
O=C1CCCC2C3CC(CN12)[C@@H]1CCCCN1C3 (some centres not stated),–,–,–,0.86,0.98,119% (inactive),–,–,–,–,1.13 (inactive),–
CN1CCc2cc3c(cc2[C@H]1C1OC(=O)c2c1ccc1c2OCO1)OCO3 (some centres not stated),–,–,1.02 (inactive),0.99,1,121% (inactive),–,–,–,–,–,–
O=C1C=CC(=O)c2ccccc21,–,–,0.81 (inactive),1.25,1.02,105% (inactive),–,–,–,–,–,–
O=C1CC[C@@]2(O)[C@H]3Cc4ccc(O)c5c4C2(CCN3CC2CC2)[C@H]1O5,70.5% (inactive) and 73.3% (inactive),84.7% and 132%,1.24 (inactive),1.01,1.26,104% (inactive),0.853 (inactive),4.3,11500,13400,–,–
CCN1C[C@@]2(COC)C3[C@@H](OC)[C@H]4[C@@H]1[C@]3(C(OC)C[C@H]2O)C1C[C@@]2(O)[C@H](OC(=O)c3ccccc3)C1[C@]4(OC(C)=O)[C@@H](O)[C@@H]2OC (some centres not stated),85.5% (inactive) and 32.5% (inactive),79.4% and 105%,1.07 (inactive),1.01,1.07,113% (inactive),0.875 (inactive),3.63,11000,12600,–,–
Oc1ccc2c3c1OC1[C@@H](O)CC[C@@]4(O)[C@@H](C2)N(CC2CCC2)CC[C@]314 (some centres not stated),136% (inactive) and 45% (inactive),75.1% and 93.8%,0.87 (inactive),1.11,0.97,103% (inactive),0.892 (inactive),2.83,12000,13500,–,–

SMILES,parasite load remaining [1],viability [1],red/green cell ratio (normalised) [2],"normalised cell number [2, 6]","normalised cell number [2, 7]",activity remaining [3],fold change ([4]; stronger effect = lower value),"fold change [4, 8]","cell count [4, 9]","cell count [4, 10]","red/green cell ratio (normalised) [2, 11]",z-score [5]
CC1(C)C(=O)C=C[C@@]2(C)C1=C(O)C(=O)[C@]1(C)C2CC[C@@]2(C)[C@H](c3ccoc3)C[C@H]3O[C@]321 (some centres not stated),–,–,1.22 (inactive),0.97,1.19,116% (inactive),–,–,–,–,–,–
CC(=O)O[C@@H]1C[C@@]2(C)[C@H](c3ccoc3)C[C@H]3O[C@]32[C@]2(C)C(=O)C(O)=C3C(C)(C)C(=O)C=C[C@]3(C)C12 (some centres not stated),–,–,0.93 (inactive),0.15,0.14,102% (inactive),–,–,–,–,–,–
C=C[C@H]1CN2CC[C@H]1C[C@@H]2[C@@H](OC(=O)OCC)c1ccnc2ccc(OC)cc12,53% (inactive),91.4%,1.15 (inactive),0.67,0.77,98.2% (inactive),0.94 (inactive),1.23,11100,11800,–,–
C#CC1(O)CCC2C3CCC4=CC(=O)CCC4(C)C3CCC21C (configuration not stated),62% (inactive) and 21.3% (inactive),93.9% and 81%,0.77 (inactive),1.21,0.93,112% (inactive),0.935 (inactive),2.1,10400,11100,–,–
COC[C@]12CN(C=O)C3[C@@H]4[C@H](OC)C1[C@]3(C1CC3(O)C(OC)C(O)C4(OC(C)=O)C1C3OC(=O)c1ccccc1)[C@@H](OC)C[C@H]2O (some centres not stated),–,–,1 (inactive),1.06,1.06,118% (inactive),–,–,–,–,–,–
C[C@@H]1CC[C@@]2(OC1)OC1C(O)C3C4CC[C@H]5C[C@H](O[C@@H]6O[C@H](CO)[C@H](O[C@@H]7O[C@H](CO)[C@@H](O)[C@H](O[C@@H]8OC[C@@H](O)[C@H](O)[C@H]8O)[C@H]7O[C@@H]7O[C@H](CO)[C@H](O)[C@H](O[C@@H]8O[C@H](CO)[C@@H](O)[C@H](O)[C@H]8O)[C@H]7O)[C@H](O)[C@H]6O)[C@H](O)C[C@]5(C)C4CC[C@]3(C)C1[C@@H]2C (some centres not stated),–,–,0.84 (inactive),0.9,0.76,111% (inactive),–,–,–,–,–,–
Cc1c(O)c(O)cc2c1CC=C1[C@@]2(C)CC[C@@]2(C)C3C[C@](C)(C(=O)O)CC[C@]3(C)CC[C@]12C (some centres not stated),–,–,0.65 (inactive),0.64,0.41,103% (inactive),–,–,–,–,–,–
CC(C)c1cc2c(c(O)c1O)[C@@]1(C(=O)O)CCCC(C)(C)C1CC2 (some centres not stated),–,–,1.17 (inactive),0.87,1.02,114% (inactive),–,–,–,–,–,–
C=C1CC2C(CC[C@]3(C)C(=O)CCC23)[C@@]2(C)C=CC(=O)C=C12 (some centres not stated),9.27% (inactive),99%,1.16 (inactive),1.01,1.17,121% (inactive),0.911 (inactive) and 0.833 (inactive),1 and 2.69,8770 and 9350,9630 and 11200,–,-1.42 (inactive)
COc1cccc([C@]2(O)CCCC[C@H]2CN(C)C)c1,–,–,1.34 (inactive),1.13,1.5,98.7% (inactive),0.9 (inactive),6.33,11600,12900,–,–
COc1cc2c(cc1O)CC1c3c(cc(O)c(OC)c3-2)CCN1C (configuration not stated),73.5% (inactive),80.3%,0.97 (inactive),1.11,1.07,119% (inactive),–,–,–,–,–,–
NC1=NC(=O)N2CC12 (configuration not stated),–,–,0.74 (inactive),1.2,0.88,–,0.901 (inactive),0.97,8180,9090,–,–
c1cncc(C2CCCCN2)c1 (configuration not stated),–,–,–,1.09,1.07,102% (inactive),–,–,–,–,0.98 (inactive),–
C=CCN=C=S,–,–,0.88 (inactive),1.07,0.93,–,1.01 (inactive),0.842,7390,7280,–,–
CN(C)Cc1c[nH]c2ccccc12,169% (inactive) and 78.1% (inactive),115% and 79.2%,1.08 (inactive),0.84,0.9,–,0.891 (inactive) and 0.984 (inactive),2.07 and 0.28,8410 and 7970,9440 and 8100,–,–
O=c1cccc2n1C[C@H]1CNCC2C1,64.2% (inactive),103%,0.78 (inactive),1.31,1.02,107% (inactive),–,–,–,–,–,–
